# Screen size: about 290,000 compounds; about 3,000 (1%) were called active. No rule for the calls is given here. The sample as a whole holds a higher share of actives than the screen did.
# Biological target: Polyadenylate-binding protein 1 (Homo sapiens) (UniProt P11940)
# Assay: PABP poly(A) RNA binding inhibitors, primary screen, biochemical, fluorescence polarization, uHTS (AID 2014);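 also: calls also rest on retests at 20 µM and on dose response follow-up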
# Details: stronger effect = higher value
# Sequence of Polyadenylate-binding protein 1 (Homo sapiens) (P11940 whole entry, looked up): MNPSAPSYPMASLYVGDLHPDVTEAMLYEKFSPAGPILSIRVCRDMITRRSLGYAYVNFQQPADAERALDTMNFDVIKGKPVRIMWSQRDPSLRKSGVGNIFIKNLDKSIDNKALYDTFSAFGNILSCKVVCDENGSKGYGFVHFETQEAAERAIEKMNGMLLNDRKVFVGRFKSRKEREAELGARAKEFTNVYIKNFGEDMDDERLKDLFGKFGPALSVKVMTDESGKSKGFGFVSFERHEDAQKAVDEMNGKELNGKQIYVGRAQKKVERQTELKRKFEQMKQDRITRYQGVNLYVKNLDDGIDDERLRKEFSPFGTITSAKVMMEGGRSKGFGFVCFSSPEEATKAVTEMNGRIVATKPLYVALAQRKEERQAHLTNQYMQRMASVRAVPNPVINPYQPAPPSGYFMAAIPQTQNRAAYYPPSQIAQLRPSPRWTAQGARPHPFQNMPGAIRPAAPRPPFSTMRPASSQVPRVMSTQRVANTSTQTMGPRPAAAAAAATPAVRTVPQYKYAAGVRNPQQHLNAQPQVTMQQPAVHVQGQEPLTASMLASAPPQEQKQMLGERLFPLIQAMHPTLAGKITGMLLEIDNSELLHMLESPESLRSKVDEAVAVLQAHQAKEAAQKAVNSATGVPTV
SMILES,inhibition (at 35 µM),"inhibition (confirmation repeats, at 20 µM) [%]"
O=C(Nc1ccccc1)/C(=C\c1ccco1)NC(=O)c1ccco1,14.9% (inactive),–
Oc1ccc(C2Nc3cccc4cccc(c34)N2)cc1,69.2% (active),–
CSc1nc(-c2ccco2)nn1C(=O)CCc1ccccc1,7.1% (inactive),–
CS(=O)(=O)c1ccc2c(c1)SC1=NC(=O)/C(=C/c3ccco3)C(=N)N12,91% (active),–
CNC(=S)N1CCC(NC(=O)C(Cc2ccc(F)cc2)NC(C)=O)CC1 (stereo unspecified),63.2% (active),–
CNc1nc(-c2ccccc2)cc(-c2ccccc2)n1,4.7% (inactive),–
Cc1ccc(CNC(=O)CCN2C(=O)[C@@H]3Cc4ccccc4CN3C2=O)cc1,10.4% (inactive),–
O=C(Nc1cccc([N+](=O)[O-])c1)N1CCc2ccccc2C1,-6.2% (inactive),–
CO/N=C(\N)c1ccc([N+](=O)[O-])cc1,-0.6% (inactive),–
Cc1ccc(C2Nc3cccc4cccc(c34)N2)cc1,39.9% (inactive),–
Cc1ccc(CCCOC(=O)C[N+]2(C)CCCC2)cc1,2.4% (inactive),–
CCCc1nc(-c2cc3cc(C)ccc3[nH]c2=O)no1,61.5% (active),60
CCOC(=O)c1c(C)[nH]c(C2=NNC(=NC(C)COC)SC2)c1C (stereo unspecified),50.4% (active),104
Cc1ccc(NC(=O)CCN2C(=O)c3ccccc3C2=O)cc1C,-7.2% (inactive),–
CCc1c(C)nc2cc(-c3cccs3)[nH]n2c1=O,3.2% (inactive),–
Brc1ccccc1CN1CCC(Cc2ccccc2)CC1,0.9% (inactive),–
COCCCNC(=O)Cc1ccc(-n2c(C)nc3cccnc32)cc1,36% (inactive),12
O=S(=O)(c1ccc(Br)cc1)N1CCC(c2nc3ccccc3[nH]2)CC1,3.9% (inactive),–
O=C(NC1CCCC1)C1CC(=O)N(c2ccc(F)cc2)C1 (stereo unspecified),-2.5% (inactive),–
Cc1cccc(NC(=O)c2sc3nc4c(c(-c5ccco5)c3c2N)CCC4)c1,63% (active),87.7
CN(C(=O)c1cccc(OC2CCN(S(=O)(=O)N(C)C)CC2)c1)C1CCOC1 (stereo unspecified),17.8% (inactive),–
COc1ccc2c(C)c(CCC(=O)NC3CC3)c(=O)oc2c1C,11.8% (inactive),–
Cc1cccc(C)c1N1C(=O)CN(Cc2ccccc2)C1=S,8.2% (inactive),–

SMILES,inhibition (at 35 µM),"inhibition (confirmation repeats, at 20 µM) [%]"
O=C(Cc1cccs1)Nc1ccc([N+](=O)[O-])cc1,2.1% (inactive),–
O=C1CC(NNc2ccccc2)C(=O)N1c1cccc(Cl)c1 (stereo unspecified),-2.5% (inactive),–
CC(Cc1ccccc1)C(=O)N(C)Cc1ccccc1 (stereo unspecified),2% (inactive),–
O=C(NCC(=O)N1CCN(c2ccccc2F)CC1)c1cccs1,7.4% (inactive),–
Cc1cc(Cl)c2oc(C(=O)N3CCC(O)(c4ccccc4)CC3)c(C)c2c1,3.6% (inactive),–
S=C(NCc1ccc2c(c1)OCO2)NCc1ccco1,2.5% (inactive),–
NNC(=O)c1cnn(-c2ccccc2)c1C(F)(F)F,10.3% (inactive),–
Cc1nc(-c2ccc(F)cc2)c(CC(=O)N2CCN(S(=O)(=O)c3ccc(F)cc3)CC2)s1,6.2% (inactive),–
Cc1ccc(C(=O)COC(=O)CCN2C(=O)C3C4CCC(C4)C3C2=O)cc1C (stereo unspecified),-12.4% (inactive),–
COc1cc(C(F)(F)F)c(C(=O)N(C)c2ccc(Cl)cc2)cn1,-5.6% (inactive),–
CNS(=O)(=O)c1cccc(C(=O)NCC2CCCCC2)c1,1% (inactive),–
CCCC(=O)N1CCc2[nH]c3ccccc3c2C1,14.1% (inactive),–
Cc1c(NC(=O)c2c([N+](=O)[O-])cnn2C)c(=O)n(-c2ccccc2)n1C,-1.3% (inactive),–
C=CCn1c(=O)c(C(=O)NCc2ccc3c(c2)OCO3)c(O)c2ccccc21,-7.7% (inactive),–
CCOC(=O)C1(Cc2cccc(OC)c2)CCCN(C(=O)CCSC)C1 (stereo unspecified),15.2% (inactive),–
COc1ccccc1OCCCC(=O)Nc1ccc2c(c1)OCCO2,3.8% (inactive),–
COc1cccc(NC(=S)NCc2ccco2)c1,3.2% (inactive),–
C=CCNC(=O)CSc1nc2scc(-c3ccco3)c2c(=O)n1CC=C,15.2% (inactive),–
Cc1nc2c(c(=O)n1Cc1ccco1)c1nc3ccccc3nc1n2Cc1ccccc1,57.3% (active),–
Fc1cc(F)c2nc(Nc3nc4c(F)cccc4s3)sc2c1,0.5% (inactive),–
CCc1nnc(NC(=O)/C=C/c2ccc(C)o2)s1,4.4% (active),56.5
CN(C)CCCn1c(=O)n(Cc2ccccc2)c(=O)c2c3c(sc21)CCCCC3,-5.5% (inactive),–
COc1ccc(N2CCN(C(=O)c3ccccc3NC(=O)C3=C(C)OCCS3)CC2)cc1,-6.5% (inactive),–

# Source: PubChem BioAssay AID2014 (Sanford-Burnham Center for Chemical Genomics, 2009)
